13 compounds from PubChem BioAssay (NCATS) can be followed below.

One experiment relates to CRL-7250. The experiment is described as follows: Cytotoxic Profiling of Annotated Libraries Using Quantitative High-Throughput Screening (AID 1296008). For max response: % is set by controls: 0 for no effect and ±100 for the full control effect. Note: nearly all actives have a fitted effect of over 60% in size. Note: potency is the fitted concentration of half-maximal effect. To be noted: Five cell lines viability, CellTiter-Glo ATP luminescence, 48-72 h; max response: hits give low values. The procedure, abridged:
(§1)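 Cells exposed to compounds for 48 or 72 hr at 37 degrees Celsius. Viability read as ATP-coupled luminescence with CellTiter-Glo after 10 min at room temperature.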

A further experiment relates to HEK293. The experiment is described as above. As to conditions: Five cell lines viability, CellTiter-Glo ATP luminescence, 48-72 h; max response: hits give low values. Put shortly: as §1
A general note: ATP-based viability assays read luminescence as a measure of living cells.

Another experiment concerns HaCat. The description is as above. As to conditions: Five cell lines viability, CellTiter-Glo ATP luminescence, 48-72 h; max response: hits give low values. Put shortly: as §1
The next experiment deals with KB-3-1. The description is as above. To be noted: Five cell lines viability, CellTiter-Glo ATP luminescence, 48-72 h; max response: hits give low values. The procedure, abridged: as §1
Experiment [1] has as its system NIH3T3. The description is as above. To be noted: Five cell lines viability, CellTiter-Glo ATP luminescence, 48-72 h; max response: hits give low values. Put shortly:
as §1

Experiment [2] relates to HEK293T. In words: qHTS assay to identify novel small-molecules to repurpose for Merkel cell carcinoma treatment (AID 1296009). Note: nearly all actives have a fitted effect of over 60% in size. To be noted: MCC and control cell lines, CellTiter-Glo viability, 72 h; at 44.8 µM (top of the series) unless noted. The procedure, abridged:
(§2)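 CellTiter-Glo luminescence after 72 hr compound exposure at 37 degree celsius gave cell viability. Libraries NPC and MIPE were run as 8- and 11-point dose responses; RLUs normalized to DMSO (negative) and no-cell (cytotoxicity) controls.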

In another experiment the test system is C33A. The experiment is described as follows: Primary qHTS to identify gynecologic anti-cancer compounds using libraries of approved drugs and bioactive compounds (AID 1345084). Note: % is set by controls: 0 for no effect and ±100 for the full control effect; nearly all actives have a fitted effect of over 55% in size. As to conditions: Gynecologic cancer cell panel viability, ATPlite luminescence, 48 h; series mostly up to 57.5 µM. The procedure, abridged:
(§3)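 48 h compound exposure at 37 C, 5% CO2; five-point qHTS. ATPlite luminescence readout of cell ATP.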
(In general: In qHTS, concentration-response curves come from the screen itself.)

For another experiment, the system named is CAOV3. The experiment is described as above. As to conditions: Gynecologic cancer cell panel viability, ATPlite luminescence, 48 h; series mostly up to 57.5 µM. The procedure, abridged: as §3
The test system of another experiment is CASKI. Described as above. As to conditions: Gynecologic cancer cell panel viability, ATPlite luminescence, 48 h; series mostly up to 57.5 µM. The procedure, abridged:
as §3

A further experiment concerns Es-2. The experiment is described as above. To be noted: Gynecologic cancer cell panel viability, ATPlite luminescence, 48 h; series mostly up to 57.5 µM. Put shortly:
as §3

The subject of the next experiment is HeLa. Described as above. To be noted: Gynecologic cancer cell panel viability, ATPlite luminescence, 48 h; series mostly up to 57.5 µM. Put shortly:
as §3

The subject of a further experiment is JEG-3. The description is as above. To be noted: Gynecologic cancer cell panel viability, ATPlite luminescence, 48 h; series mostly up to 57.5 µM. The procedure, abridged: as §3
Experiment [3] deals with Hek293T. The description is as above. As to conditions: Gynecologic cancer cell panel viability, ATPlite luminescence, 48 h, control line for the selectivity index; series mostly up to 57.5 µM. Put shortly:
as §3

The next experiment deals with OV90. The description is as above. To be noted: Gynecologic cancer cell panel viability, ATPlite luminescence, 48 h; series mostly up to 57.5 µM. The procedure, abridged:
as §3

For experiment [4], the system named is NIH3T3. In words: qHTS assay to identify novel small-molecules to repurpose for Merkel cell carcinoma treatment (AID 1296009). Note: nearly all actives have a fitted effect of over 60% in size. As to conditions: MCC and control cell lines, CellTiter-Glo viability, 72 h; at 44.8 µM (top of the series) unless noted. Put shortly: as §2

Inconclusive results are not listed. A number with no mark means an inactive call. Activity calls are given as the source filed them. Calls come from the whole dose curve; as a rule, active = well fitted curve in the direction sought with a large enough effect; inconclusive = small, poorly fitted or top-dose-only effect, or another doubt; inactive = no such curve, though single readings can be large; an effect the other way counts as inactive or inconclusive. Where a SMILES comes first, the peptide text is derived from it.

Turning to `c1ccc2c(Nc3nnc(-c4ccncc4)s3)cccc2c1`, the max response with CRL-7250 is 3.08%; in the experiment on HaCat, -11.3%; in the experiment with KB-3-1, 9.81%; in the experiment on NIH3T3 [1], -0.252%. Besides, the outcome in the experiment on HEK293, in the experiment with HEK293T [2] and in the experiment with CASKI was inactive. The Potency entry with C33A, in the experiment on CAOV3, in the experiment on Es-2, in the experiment with HeLa and with JEG-3 was “inactive” each time.
For `CC(=O)NC(Cc1ccccc1)C(=O)NC(C(=O)O)C(C)C` (stereo not drawn) (Ac-Phe-Val-OH; configuration not given here), the max response in the experiment on CRL-7250 is -0.555%; in the experiment on HaCat, -2.09%; with KB-3-1, 4.23%; in the experiment on NIH3T3 [1], 4.03%. Moreover, the call with HEK293 and in the experiment with HEK293T [2] was inactive. Further, the Potency result in the experiment with C33A, in the experiment on CAOV3, in the experiment with Es-2, with HeLa, in the experiment with Hek293T [3] and in the experiment with JEG-3 was “inactive” each time. In addition, the Potency entry with OV90 is “inactive”.
`C[C@@H]1[C@H]2[C@H](O[C@@H]3O[C@H](CO)[C@@H](O)[C@H](O)[C@H]3O)OC=C(C(=O)O)[C@H]2C[C@@H]1OC(=O)/C=C/c1ccc(O)cc1`: the max response in the experiment with CRL-7250 was -1.73%; with HaCat, -1.65%; with KB-3-1 it was 7.88%; in the experiment with NIH3T3 [1], 1.42%. In addition, the call in the experiment on HEK293 and with CASKI was inactive. Besides, the outcome in the experiment with HEK293T [2] is “inactive [at 17.4 µM]”. Besides, the Potency entry in the experiment with C33A, with CAOV3, with Es-2, in the experiment on HeLa, in the experiment with Hek293T [3] and with JEG-3 was “inactive” throughout. Further, the Potency result with OV90 was “inactive”.
On to `CC(C)C(O)(CO)CCO[C@@H]1O[C@H](CO[C@H]2OC[C@](O)(CO)[C@H]2O)[C@@H](O)[C@H](O)[C@H]1O` (stereo partly specified), for which the max response is 2.62% with CRL-7250, -11.4% in the experiment with HEK293, -9.77% in the experiment with HaCat and 4.64% in the experiment on KB-3-1. The compound was called inactive in the experiment on NIH3T3 [1] and with CASKI. In the experiment on NIH3T3 [4], the outcome is “inactive [at 17.4 µM]”. In addition, the Potency entry in the experiment on C33A, in the experiment with CAOV3, with Es-2, in the experiment on HeLa, with Hek293T [3] and in the experiment on JEG-3 was “inactive” throughout. In the experiment with OV90, the Potency result was “inactive”.
For `COc1cc2nc(=NC(=O)c3cccnc3)n3c(c2cc1OC)NCC3`, the max response was 4.99% with CRL-7250 and -3.57% in the experiment on HEK293. Also, the Potency in the experiment with HaCat was 16.4 µM (active). Besides, the compound was called inactive in the experiment with KB-3-1, in the experiment with NIH3T3 [1], in the experiment on NIH3T3 [4] and with CASKI. Besides, the Potency result with C33A, in the experiment with CAOV3, in the experiment on Es-2, in the experiment on HeLa, in the experiment with Hek293T [3] and in the experiment with JEG-3 was “inactive” each time. Also, the Potency result in the experiment on OV90 was “inactive”.
Consider `CC1(C)C=Cc2c(ccc3c2N=C2C(C)(C)[C@@H]4C[C@]56CCCN5C(=O)[C@@]4(C[C@]23O)NC6=O)O1`, for which the max response is 3.82% with CRL-7250, 3.57% in the experiment on HaCat and -4.67% in the experiment with NIH3T3 [1]. The outcome with HEK293, with KB-3-1 and in the experiment with CASKI was inactive. Further, the outcome with HEK293T [2] was “inactive [at 17.4 µM]”. In addition, the Potency entry with C33A, in the experiment on Es-2, with HeLa, in the experiment on Hek293T [3], in the experiment with JEG-3 and in the experiment on OV90 was “inactive” each time.
`CC(=O)OC1CCC2(C)C(CCC3(C)C2CC=C2C4CC(C)(C)CCC4(C)CCC23C)C1(C)C(=O)O` (stereo unspecified): the max response in the experiment with CRL-7250 is -8.32%; with HaCat, -5.03%; in the experiment with KB-3-1, 3%; in the experiment with NIH3T3 [1], 3.68%. Besides, the call in the experiment on HEK293 and with CASKI was inactive. Besides, the outcome in the experiment with HEK293T [2] is “inactive [at 17.4 µM]”. For the same compound, the Potency result in the experiment on C33A, in the experiment with Es-2, in the experiment on HeLa, in the experiment on Hek293T [3], in the experiment on JEG-3 and in the experiment with OV90 was “inactive” throughout.
`O=C(/C=C/c1ccc(O)cc1)OC[C@H]1O[C@H](O[C@@]2(CO)O[C@@H](CO)[C@H](O)[C@H]2O)[C@H](O)[C@@H](O)[C@@H]1O`: the compound was classed as inactive with CRL-7250, in the experiment with HEK293, in the experiment with KB-3-1 and with CASKI. Besides, the max response with HaCat is 1.8%; in the experiment with NIH3T3 [1], -0.438%. Also, the outcome in the experiment on HEK293T [2] was “inactive [at 17.4 µM]”. Moreover, the Potency entry in the experiment with C33A, in the experiment with Es-2, in the experiment on HeLa, in the experiment with Hek293T [3], with JEG-3 and in the experiment on OV90 was “inactive” throughout.
As to `C=C(C(=O)O)C1CC(O)C2(C)CCCC(C)(O)C2C1` (stereo unspecified), the compound was called inactive with CRL-7250, with NIH3T3 [1], with NIH3T3 [4] and in the experiment with CASKI. Moreover, the max response in the experiment on HEK293 was -8.07%; in the experiment on HaCat it was -11.8%; in the experiment on KB-3-1 it was 0.961%. For the same compound, the Potency result in the experiment on C33A, with CAOV3, with Es-2, with HeLa, in the experiment with Hek293T [3] and in the experiment on JEG-3 was “inactive” throughout. Also, in the experiment on OV90, the Potency result is “inactive”.
Regarding `CCC/C=C1\OC(=O)C2=C1CCC(O)C2O` (stereo unspecified), the call in the experiment on CRL-7250, in the experiment with NIH3T3 [1], with NIH3T3 [4] and in the experiment with CASKI was inactive. Also, the max response is 1.42% in the experiment with HEK293, 3.9% with HaCat and 0.969% with KB-3-1. Besides, the Potency entry in the experiment on C33A, in the experiment on CAOV3, in the experiment on Es-2, with HeLa, with Hek293T [3] and in the experiment with JEG-3 was “inactive” in each case. Also, the Potency result in the experiment with OV90 was “inactive”.
For the compound `Cc1occc1C(=O)n1ccnc1`, the max response was -1.62% with CRL-7250, 0.475% with HEK293, 4.32% in the experiment on HaCat and 0.152% in the experiment with KB-3-1. Besides, the result in the experiment with NIH3T3 [1], in the experiment on NIH3T3 [4] and in the experiment on CASKI was inactive. Besides, the Potency result with C33A, in the experiment with CAOV3, with Es-2, in the experiment on HeLa, in the experiment with Hek293T [3] and in the experiment on JEG-3 was “inactive” throughout. Moreover, the Potency entry in the experiment on OV90 is “inactive”.
In the case of `C[C@]12CCC[C@](C)(C(=O)O)C1CCC13CC(CO)C(CCC12)C3` (stereo partly specified), the max response with CRL-7250 was -1.66%; with HEK293 it was 2.28%; in the experiment with HaCat, -11.1%; in the experiment with KB-3-1, 8.03%. For the same compound, the outcome in the experiment with NIH3T3 [1], in the experiment on NIH3T3 [4] and in the experiment on CASKI was inactive. Besides, the Potency result with C33A, in the experiment on CAOV3, in the experiment on Es-2, with HeLa, in the experiment on Hek293T [3] and with JEG-3 was “inactive” in each case. For the same compound, in the experiment with OV90, the Potency result is “inactive”.
With `CC(=O)[C@@H]1C[C@H](C(C)(C)O[C@@H]2O[C@H](CO)[C@@H](O)[C@H](O)[C@H]2O)CC[C@@]2(CO)OC(=O)C[C@@H]12`, the max response in the experiment with CRL-7250 was -8.92%; in the experiment on HEK293, 0.131%; in the experiment on HaCat it was 4.13%; with KB-3-1 it was 1.24%. The call in the experiment with NIH3T3 [1] and in the experiment on CASKI was inactive. The outcome in the experiment on NIH3T3 [4] was “inactive [at 17.4 µM]”. In addition, the Potency entry in the experiment with C33A, in the experiment on CAOV3, in the experiment on Es-2, in the experiment on HeLa, with Hek293T [3] and in the experiment on JEG-3 was “inactive” in each case. The Potency entry in the experiment on OV90 is “inactive”.
